Compound activity: PubChem, National Center for Advancing Translational Sciences (NCATS)
HCV inhibitor – blocks hepatitis C virus; 3.4% of 340,000 active; Huh7.5.1 HCVcc-Cre infection, luciferase reporter, 44 h; Potency, µM (series often up to 41.8 µM), for the others: at the highest dose activity change, negative = inhibition, hits mostly inhibitors; further: on the % scale 0 is the no-effect control and ±100 the full control effect
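Cells seeded at 1,000/well and cultured 4 h, then compounds added followed by HCVcc-Cre virus (~0.5 moi). After 44 h further culture, luciferase substrate was added, plates held 15 min at room temperature, and luminescence read for 15 sec.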
NS1 inh – inhibitors of influenza NS1 protein function | Potency, µM (titrated, usually from 46.1 µM), without a hit: at the top dose activity, positive = more growth | 0.4% of 270,000 active | AID 2326; calls by dose curve; further: actives are rising curves; nearly all actives have a fitted effect of over 50% in size
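Read-out: OD600 growth recovery of NS1-expressing budding yeast. Cells grown overnight at 30C in -URA glucose medium, washed, resuspended and diluted 1:100 in 2% galactose assay medium, pH 6.0. Same strain lacking NS1 served as positive control.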
Vaccinia mCherry – inhibitors of vaccinia virus infection (mCherry reporter signal); Vaccinia virus mCherry reporter infection, fluorescence; Potency, µM (titrated, usually from 36.5 µM), inactives show top-dose activity change, negative = inhibition, most hits filed as inhibitors; 0.63% of 310,000 active; calls by dose curve; tested in A549 cells; further: on the % scale 0 is the no-effect control and ±100 the full control effect; nearly all actives have a fitted effect of over 35% in size
Pf growth 96h – P. falciparum growth inhibition at 96 hours; P. falciparum luciferase reporter growth, 96 h; Potency, µM (highest dose often 28.7 µM), for the others: at the highest dose activity change, negative = inhibition, most hits filed as inhibitors; 6.9% of 320,000 active; AID 504834; further: on the % scale 0 is the no-effect control and ±100 the full control effect
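P. falciparum expressing integrated firefly luciferase, in erythrocytes at 2% hematocrit, 0.05% parasitemia, incubated with compounds 96 h at 37 C, 5% CO2. Growth inhibition read as loss of luminescence; two-generation exposure targets delayed-death apicoplast inhibitors.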
Pf growth 48h – P. falciparum growth inhibition at 48 hours (one generation); P. falciparum luciferase growth in erythrocytes, 48 h; Potency, µM (series often up to 28.7 µM), without a hit: at the highest dose activity change, negative = inhibition, usual class: inhibitors; 5.9% of 310,000 active; AID 504832; further: on the % scale 0 is the no-effect control and ±100 the full control effect
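Erythrocytes infected with P. falciparum carrying an integrated firefly luciferase reporter (2% hematocrit, 0.1% parasitemia final) were exposed to compounds in RPMI 1640 with 0.5% Albumax at 37 C, 5% CO2. Growth inhibition was scored as reduced luminescence.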
VACV Venus inh – vaccinia inhibition (Venus reporter); Vaccinia virus Venus reporter expression, fluorescence; Potency, µM (highest dose often 36.5 µM), for inactives: at the top dose activity change, negative = inhibition, hits mostly inhibitors; 0.46% of 330,000 active; calls by dose curve; tested in A549 cells; further: on the % scale 0 is the no-effect control and ±100 the full control effect; nearly all actives have a fitted effect of over 30% in size
* = called active by the depositor; i = inactive; ? = inconclusive; . = not tested or not shown; [ ] = remark or other dose. A selection: hits, their analogues and other compounds. The true share with any hit is near 11%. Unless noted, the call rests on the fitted dose curve; in most records, active means well fitted inhibition curve with a large enough effect; inconclusive means small, poorly fitted or top-dose-only effect, or another doubt; inactive means no such curve, though single readings can be large or run the other way. Potency means the concentration at half of the fitted maximal effect.

SMILES | HCV inhibitor | NS1 inh | Vaccinia mCherry | Pf growth 96h | Pf growth 48h | VACV Venus inh
Cc1ccccc1S(=O)(=O)Cc1ccc(C(=O)NCc2cccnc2)o1 | 10.0% | 10.8% | . | 9.28µM* | -8.5% | .
O=C(NCc1ccccc1)c1ccc(CS(=O)(=O)c2ccccc2)o1 | 20.1% | -0.8% | . | 10.4µM* | . | .
CC(=O)c1ccc(N2C(=O)C3C4C=CC(CC4)C3C2=O)cc1 (stereo not given) | 6.6% | -0.5% | . | ? | 44.8% | .
Clc1ccc2[nH]c3c(NCCN4CCOCC4)ncnc3c2c1 | ? | -0.8% | i | 30.1% | 3.7µM* | -19.9%
COc1cccc(CN2CCC(Oc3ccc(C(=O)NCc4ccccn4)cc3)CC2)c1O | -20.4% | -13.8% | . | 6.57µM* | ? | .
Cc1cc(OC(C)C(=O)N2CCN(c3ccccc3)CC2)c2c(C)c(C)c(=O)oc2c1 (stereo not given) | ? | -7.2% | . | 13.1µM* | 9.28µM* | .
COc1ccc(-c2c[n+]3c4n2CCCCC4=C(c2ccc(Br)cc2)C3)cc1 | ? | 3.3% | i | 2.08µM* | 3.7µM* | -6.4%
CCOC(=O)c1c(SCC(=O)Nc2nc(C)cs2)nc(=O)[nH]c1C | 2.0% | 1.5% | . | 4.65µM* | -1.9% | .
CCOC(=O)C1=C(COC(=O)/C=C/c2ccc(OC)cc2)NC(=O)NC1C (stereo not given) | 3.16µM* | . | ? | 6.8% | ? | -27.4%
O=C1NC(=O)N(Cc2cccs2)C(=O)/C1=C/c1ccc(N2CCOCC2)cc1 | 11.2% | . | -2.1% | 32.6% | 10.2% | 8.5%
COc1cc(C)c2occ(/C(C)=N\O)c2c1 | 8.91µM* | -31.6% | . | -16.1% | 3.6% | .
COc1ccccc1N1CCN(S(=O)(=O)c2ccc3c(c2)NC(=O)C(C)S3)CC1 (stereo not given) | ? | -9.9% | -1.5%[7.34 µM] | ? | ? | -0.5%[7.34 µM]
Clc1ccc2c(c1)c1cc(Cl)ccc1n2CN1CCOCC1 | 22.4µM* | -31.5% | ? | ? | ? | ?
CCOC(=O)Cc1csc(NC(=O)c2ccc(Br)cc2)n1 | ? | -12.0% | . | 14.1% | 21.2% | .
CCC(=O)Nc1nonc1-c1nc2ccccc2n1Cc1cccc2ccccc12 | ? | 17.5% | ? | 5.22µM* | ? | ?
CCN1/C(=C\c2ccc3cc(C)ccc3[n+]2CC)Sc2cc(C)c(C)cc21 | 2.82µM* | . | . | 30.6% | 5.22µM* | .
CCOc1ccc(C(=O)NCC(=O)OCc2csc(-c3ccccc3)n2)cc1 | 21.5% | -12.1% | . | 0.4% | 35.5% | .
COC(=O)C1=CN(C2CC2)C=C(C(=O)OC)C1c1ccc(C(=O)OC)cc1 | -12.3% | 1.3% | . | 224.7% | ? | .
COc1ccc(S(=O)(=O)CCc2nnc(NC(=O)c3cccs3)s2)cc1 | 20.5% | -6.0% | . | 32.6% | 2.33µM* | .
CCc1ccc(-c2nc3c(=O)n(C)c(=O)nc-3n(CC)n2)cc1 | . | . | 5.62µM* | . | . | 11.2µM*
Cc1ccc(C)c2c1cc(C)c1nnc(SCC(=O)N3CCCc4ccccc43)n12 | 3.9% | 3.3% | i | 47.6% | 5.3% | -8.1%
CC(C)CCn1c(SCc2ccc(Cl)cc2)nc2c1c(=O)[nH]c(=O)n2C | ? | -27.1% | -14.5% | 36.0% | ? | -10.4%
CCOCCn1ccc2c(OCC(=O)Nc3cc(OC)ccc3OC)cccc2c1=O | 8.91µM* | . | -20.9% | ? | ? | -11.6%
Cc1cc([N+](=O)[O-])ccc1-c1ccc(/C=N/NC(=O)c2ccc(Br)o2)o1 | ? | -27.9% | . | ? | ? | .
Cn1c(-c2ccc(=O)[nH]c2)nc2ccccc21 | 16.8% | 8.6% | 13.2% | ? | ? | -4.0%
SMILES | HCV inhibitor | NS1 inh | Vaccinia mCherry | Pf growth 96h | Pf growth 48h | VACV Venus inh
O=C(N/N=C/c1cccnc1)c1cc(C2CC2)nc2ccccc12 | 9.1% | 19.3% | 17.2% | -19.0% | -25.1% | -8.4%
COc1ccc2c(c1)CCc1sc(NC(=O)c3ccco3)nc1-2 | -25.4% | -2.9% | ? | ? | . | ?
CCOc1ccc(-c2ncncc2-c2ccc(OC)cc2)c(O)c1 | 4.6% | -36.8% | . | ? | 7.38µM* | -34.8%
COc1cccc(C(=O)Nc2ccc(NC(=O)C3CC=CCC3C(=O)O)cc2)c1 (stereo not given) | 20.5% | 4.0% | -14.8% | 11.7µM* | 149.8% | -3.7%
C[C@H](CO)N1C[C@H](C)[C@@H](CN(C)C(=O)Nc2ccc(C(F)(F)F)cc2)Oc2c(NS(=O)(=O)c3cn(C)cn3)cccc2C1=O | 2.82µM* | . | -16.8% | . | . | -10.4%
O=c1[nH]c2ccc(Cl)cc2[nH]1 | 9.3% | . | i | . | . | -6.3%
COc1cccc(C2=NOC(C(=O)Nc3ccc(OC)c(OC)c3)C2)c1 (stereo not given) | ? | -70.3% | . | ? | 0.0% | .
Cc1cc(/C=C\c2ccc3cc(N(C)C)ccc3[n+]2C)c(C)n1-c1ccccc1 | 1µM* | . | 477.4% | 0.0033µM* | 0.262µM* | i
Cc1cc(C)cc(OCC(=O)Nc2ccc(-c3nc4ccccc4o3)cc2)c1 | . | . | -21.7% | . | . | -17.6%
CCc1cc2c(cc3c(=O)n(CC(=O)NC4CCCCC4)ncn32)s1 | . | . | -15.9% | . | . | -12.3%
c1cncc(-c2cc(-c3cc(-c4cccnc4)n[nH]3)[nH]n2)c1 | . | 21.8% | . | . | . | .
COc1cc(C(c2nnnn2C(C)(C)C)N2CCN(c3nc4ccccc4s3)CC2)ccc1O (stereo not given) | 11.3% | -35.2% | . | 2.2% | -13.3% | -7.5%
S=C(NNc1ccnc2cc(Cl)ccc12)Nc1ccc(Cl)cc1Cl | 5.62µM* | -10.9% | . | 0.738µM* | 1.85µM* | .
Cc1c(OC(C)C(=O)NCc2ccncc2)ccc2c3c(c(=O)oc12)CCC3 (stereo not given) | ? | -18.3% | . | 9.28µM* | ? | .
COc1ccc(CNC(=O)CNC(c2ccccc2)c2ccccc2)cc1OC | 8.4% | -14.0% | -17.9% | ? | ? | -13.2%
CC(C)Cn1c(N)c(C(=O)COC(=O)c2ccccc2C(=O)c2ccccc2)c(=O)n(C)c1=O | 10µM* | . | . | . | . | .
COc1cc(C2c3c([nH]c(=O)[nH]c3=O)Nc3ccc4ccccc4c32)ccc1O (stereo not given) | 10µM* | . | ? | 12.6% | -12.7% | -2.7%
CCOC(=O)n1c(=O)n(Cc2cccc(F)c2)c2ccccc21 | -9.3% | . | -10.7% | 3.3% | 7.5% | 0.3%
CC(C)(C)C1CCC(OC(=O)c2ccncc2)CC1 (stereo not given) | 27.0% | -47.5% | . | 8.8%[5.75 µM] | 11.7µM* | -14.8%
C[C@@H](C(=O)NCc1ccc(S(C)(=O)=O)cc1)[C@@H]1C[C@@]1(C)[C@@H](NC(=O)OCc1ccccc1)c1ccccc1 | 3.6%[8.37 µM] | -5.1% | i | ? | -13.2% | 1.0%
CC1(OC(=O)C2CCCC2)C(=O)C=C2C=C(c3ccsc3)N(CCc3ccccn3)C=C2C1=O (stereo not given) | -14.3% | 0.5% | -1.8% | ? | ? | -2.6%
CSCCC1NC(=O)N(CC(=O)Nc2cc(C)on2)C1=O (stereo not given) | 7.5% | . | . | -20.3% | ? | .
